Inconclusive results are not listed. Calls of active or inactive are those of the source. Unless noted, calls come from the whole dose curve.
Assays:
[1] = target: Gonadotropin-releasing hormone receptor (Homo sapiens) (UniProt P30968); test: Human gonadotropin-releasing hormone receptor (GnRHR) small molecule agonists, calcium flux assay in GnRHR-HEK293 cells (AID 1920063); note: nearly all actives have a fitted effect of over 35% in size
Procedure, shortened: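 Intracellular calcium rise is the read-out: engineered human GnRHR HEK293 cells, dye-loaded, are exposed to DMSO-dissolved compounds and fluorescence at Ex/Em 480/540 is tracked for 3 min.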

[2] = target: KiSS-1 receptor (Homo sapiens) (UniProt Q969F8); test: Human kisspeptin (KISS1R) small molecule agonists, calcium flux assay in KISS1R-HEK293 cells (AID 1920064; active = well fitted activation curve with a large enough effect in the repeat runs)
Procedure, shortened: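 Concentration-response testing used 15 concentrations in triplicate on human KISS1R-expressing HEK293 cells. Calcium-dependent fluorescence (Ex/Em 480/540) was followed kinetically for 3 min after compound transfer.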

[3] = G protein-coupled receptor (GPCR) small molecule agonists, calcium flux assay: HEK293 wild type cell line counter screen (AID 1920065)
Procedure, shortened: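 Fluorescence intensity signals activation. After overnight (18 h) culture and a 1 h calcium dye load at 37 C, compounds are added by pin tool and the plate read at 480/540 nm for 3 min in 1 s steps.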

[4] = p53 small molecule agonists, cell-based qHTS assay with rat liver microsomes (AID 1963578)
Procedure, shortened: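 Rat liver microsome activation: microsomes 0.5 mg/mL, NADPH 0.5 mg/mL final; p53RE-bla cells, 16 h 37 C; LiveBLAzer readout, 2 h RT dark.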

[5] = p53 small molecule agonists, cell-based qHTS assay with human liver microsomes: qHTS cell viability counter screen (AID 1963579); note: nearly all actives have a fitted effect of over 45% in size
Procedure, shortened: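 Luminescent CellTiter-Glo read-out, 30 min at room temperature, gauged cytotoxicity in p53RE-bla cells exposed 16 h at 37 C to DMSO-dissolved compounds with metabolic activation by human liver microsomes and NADPH, each 0.5 mg/mL final.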

[6] = p53 small molecule agonists, cell-based qHTS assay with rat liver microsomes: qHTS cell viability counter screen (AID 1963580); note: nearly all actives have a fitted effect of over 45% in size
Procedure, shortened: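 Luminescent ATP readout (CellTiter-Glo, 30 min at room temperature) reports viability of p53RE-bla HCT-116 cells after 16 h at 37 C with test compounds under metabolic activation by rat liver microsomes and NADPH at 0.5 mg/mL final each.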

[7] = p53 small molecule agonists, cell-based qHTS assay: qHTS cell viability counter screen (AID 1963581); note: nearly all actives have a fitted effect of over 45% in size
Procedure, shortened: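 Luminescence from CellTiter-Glo, reflecting ATP content, serves as the cytotoxicity measure; it is taken after the 2 h reporter substrate step in HCT-116 p53RE-bla cells dosed for 16 h at 37 C.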

[8] = p53 small molecule agonists, cell-based qHTS assay (AID 1963582; active = well fitted activation curve with a large enough effect in the signal ratio in the repeat runs, not every such curve was filed as active; the % refers to the signal ratio)
Procedure, shortened: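 After plating, p53RE-bla cells sat 5 h in the incubator; compounds or DMSO vehicle were pinned in; a 16 h incubation at 37 C followed; FRET substrate was added and, 2 h later at RT, fluorescence was measured.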

[9] = target: 5-hydroxytryptamine receptor 2A (Homo sapiens) (UniProt P28223); test: 5-hydroxytryptamine receptor 2A (HTR2A) small molecule antagonists, cell-based qHTS assay (AID 1963586); note: nearly all actives have a fitted effect of over 45% in size
Procedure, shortened: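 CHO cells stably expressing human HTR2A were plated for 18 h at 37 C, then loaded with calcium dye for 1 h. Compounds were preincubated 5 min at room temperature before DOI (4 nM solution) was added. Kinetic fluorescence was read for 3 min.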

[10] = target: 5-hydroxytryptamine receptor 2A (Homo sapiens) (UniProt P28223); test: 5-hydroxytryptamine receptor 2A (HTR2A) small molecule agonists, cell-based qHTS assay (AID 1963587); note: nearly all actives have a fitted effect of over 30% in size
Procedure, shortened: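 HTR2A-CHO cells, plated 18 h at 37 C/5% CO2, dye-loaded 1 h at 37 C; compounds in DMSO added by pin tool (agonist mode). Intracellular calcium flux read as kinetic fluorescence on FDSS over 2 min at 1 s intervals.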

[11] = target: Muscarinic acetylcholine receptor M1 (Homo sapiens) (UniProt P11229); test: Cholinergic receptor muscarinic 1 (CHRM1) small molecule antagonists, cell-based qHTS assay (AID 1963588); note: nearly all actives have a fitted effect of over 40% in size
Procedure, shortened: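 Compounds were tested at 15 concentrations in three independent runs. Dye-loaded CHRM1-CHO cells were exposed 5 min at room temperature before stimulation by acetylcholine added at 50nM. Intracellular calcium was read kinetically on FDSS for 3 min.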

[12] = target: Muscarinic acetylcholine receptor M1 (Homo sapiens) (UniProt P11229); test: Cholinergic receptor muscarinic 1 (CHRM1) small molecule agonists, cell-based qHTS assay (AID 1963589); note: nearly all actives have a fitted effect of over 35% in size
Procedure, shortened: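 Fluorescent calcium dye reports M1 activation in stably transfected CHO cells. Compounds, 15 concentrations, added after 1 h dye loading at 37 C; kinetic reading at 1 sec intervals.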

[13] = cAMP Responsive Elements (CRE) small molecule agonists, cell-based qHTS assay (AID 1963590)
Procedure, shortened: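 Compound exposure lasted 3 h at 37 C/5% CO2 in CRE-bla HEK 293T cells grown in assay medium with 10% dialyzed FBS and 25 mM HEPES. Reporter signal came from LiveBLAzer B/G FRET substrate, 2 h, room temperature.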

[14] = target: Beta-2 adrenergic receptor (Homo sapiens) (UniProt P07550); test: Adrenergic beta2 receptor (ADRB2) small molecule antagonists, cell-based qHTS assay (AID 1963592); note: series mostly up to about 92 µM; nearly all actives have a fitted effect of over 50% in size
Procedure, shortened: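 Assay format: CHO-ADRB2 cells, 18-20hr seeding at 37C/5% CO2, then compound plus 1nM isoproterenol agonist mix for 0.5hr RT. Homogeneous time-resolved fluorescence cAMP detection after 1hr, expressed as 665/615 nm ratio.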

[15] = target: Beta-2 adrenergic receptor (Homo sapiens) (UniProt P07550); test: Adrenergic beta2 receptor (ADRB2) small molecule agonists, cell-based qHTS assay (AID 1963593);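 note: CHO cells stably overexpressing human ADRB2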
Procedure, shortened: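 CHO cells stably over-expressing ADRB2 were plated overnight at 37C, then dosed with compounds plus a stimulation mix containing 100uM IBMX and 25uM Ro-20-1724 for 0.5hr at room temperature. cAMP was measured by HTRF competition, 1hr.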

[16] = target: D(2) dopamine receptor (Homo sapiens) (UniProt P14416); test: Dopamine D2 receptor (DRD2) small molecule agonists, cell-based qHTS assay (AID 1963594); note: nearly all actives have a fitted effect of over 35% in size
Procedure, shortened: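 HEK293 cells stably expressing DRD2 were cultured 24 h at 37 C, then given Ro20-1724 (0.1 mM final) and compounds for 10 min at room temperature. NKH477 (200nM) was then added for 30 min. cAMP was read by HTRF.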

[17] = target: D(2) dopamine receptor (Homo sapiens) (UniProt P14416); test: Dopamine D2 receptor (DRD2) small molecule antagonists, cell-based qHTS assay (AID 1963595; active = well fitted inhibition curve with a large enough effect in the signal ratio in the repeat runs, with a control signal flat; the % refers to the signal ratio)
Procedure, shortened: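 DRD2-HEK293; 0.1 mM Ro20-1724; cpd 10 min RT; NKH477 200 nM + quinpirole 12 nM, 30 min RT; HTRF cAMP (cAMP-d2/anti-cAMP cryptate), 665/620 nm ratio after 1 h.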

[18] = p53 small molecule agonists, cell-based qHTS assay with human liver microsomes (AID 1963577);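 note: p53 response element beta-lactamase reporter cells with liver microsomes plus NADPH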
Procedure, shortened: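 p53RE-bla cells; 5 h settle, 37 C/5% CO2; cpd + HLM 0.5 mg/mL + NADPH 0.5 mg/mL (final); 16 h 37 C; LiveBLAzer 2 h RT dark; fluorescence readout.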

[19] = cAMP Responsive Elements (CRE) small molecule antagonists, cell-based qHTS assay (AID 1963591; active = well fitted inhibition curve with a large enough effect in the signal ratio in the repeat runs, not every such curve was filed as active; the % refers to the signal ratio)
Procedure, shortened: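 Stimulation used NKH477 at a final 0.25 uM for 3 h in compound-treated CRE-bla HEK293T cells, seeded 18 h beforehand. Reporter activity was measured with LiveBLAzer B/G FRET substrate after 2 h at room temperature.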
% is set by controls: 0 for no effect and ±100 for the full control effect.

Chain of Muscarinic acetylcholine receptor M1 (Homo sapiens) (P11229 whole entry, looked up): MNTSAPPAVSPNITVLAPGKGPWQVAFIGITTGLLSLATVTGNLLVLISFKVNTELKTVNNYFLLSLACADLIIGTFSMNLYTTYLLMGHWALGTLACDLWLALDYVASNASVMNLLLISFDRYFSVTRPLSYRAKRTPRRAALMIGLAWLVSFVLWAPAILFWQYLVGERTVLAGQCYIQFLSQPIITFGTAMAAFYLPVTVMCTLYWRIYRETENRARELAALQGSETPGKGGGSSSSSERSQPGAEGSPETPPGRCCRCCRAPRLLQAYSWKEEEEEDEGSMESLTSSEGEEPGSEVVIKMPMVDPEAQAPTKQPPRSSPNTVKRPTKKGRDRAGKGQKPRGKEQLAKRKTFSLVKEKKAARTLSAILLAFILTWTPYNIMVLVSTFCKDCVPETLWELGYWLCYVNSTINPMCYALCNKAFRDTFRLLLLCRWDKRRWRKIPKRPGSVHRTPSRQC
Chain of KiSS-1 receptor (Homo sapiens) (Q969F8 whole entry, looked up): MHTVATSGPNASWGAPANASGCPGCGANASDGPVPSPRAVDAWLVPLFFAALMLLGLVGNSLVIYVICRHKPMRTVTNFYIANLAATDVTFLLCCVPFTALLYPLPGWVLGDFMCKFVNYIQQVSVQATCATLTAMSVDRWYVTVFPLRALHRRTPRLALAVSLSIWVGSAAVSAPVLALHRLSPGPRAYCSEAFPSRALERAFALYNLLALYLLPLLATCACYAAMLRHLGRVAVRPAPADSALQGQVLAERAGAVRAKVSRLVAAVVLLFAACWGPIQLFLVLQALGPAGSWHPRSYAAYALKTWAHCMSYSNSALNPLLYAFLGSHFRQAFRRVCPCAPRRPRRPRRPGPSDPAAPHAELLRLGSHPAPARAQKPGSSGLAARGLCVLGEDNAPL
Chain of 5-hydroxytryptamine receptor 2A (Homo sapiens) (P28223 whole entry, looked up): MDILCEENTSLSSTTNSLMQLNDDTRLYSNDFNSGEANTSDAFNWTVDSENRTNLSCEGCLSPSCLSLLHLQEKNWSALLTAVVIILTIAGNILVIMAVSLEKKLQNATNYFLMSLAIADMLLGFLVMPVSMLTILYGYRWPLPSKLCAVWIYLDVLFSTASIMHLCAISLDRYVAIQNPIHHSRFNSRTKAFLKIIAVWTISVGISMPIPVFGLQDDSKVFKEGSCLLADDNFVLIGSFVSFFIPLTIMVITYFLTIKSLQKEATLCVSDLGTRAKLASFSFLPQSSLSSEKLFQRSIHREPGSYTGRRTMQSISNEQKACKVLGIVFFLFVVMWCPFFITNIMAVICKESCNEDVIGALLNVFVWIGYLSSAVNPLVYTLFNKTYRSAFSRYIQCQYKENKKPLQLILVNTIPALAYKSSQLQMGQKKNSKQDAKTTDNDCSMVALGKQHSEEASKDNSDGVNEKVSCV
Chain of Gonadotropin-releasing hormone receptor (Homo sapiens) (P30968 whole entry, looked up): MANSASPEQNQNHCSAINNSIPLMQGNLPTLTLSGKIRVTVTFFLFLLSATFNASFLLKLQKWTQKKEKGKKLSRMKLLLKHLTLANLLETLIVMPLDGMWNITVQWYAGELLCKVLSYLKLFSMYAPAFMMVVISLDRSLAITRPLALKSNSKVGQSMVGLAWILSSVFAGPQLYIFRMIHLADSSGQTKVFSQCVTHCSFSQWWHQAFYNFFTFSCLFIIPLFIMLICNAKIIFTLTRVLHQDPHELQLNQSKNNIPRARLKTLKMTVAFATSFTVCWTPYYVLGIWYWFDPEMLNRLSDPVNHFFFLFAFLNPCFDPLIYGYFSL
Chain of D(2) dopamine receptor (Homo sapiens) (P14416 whole entry, looked up): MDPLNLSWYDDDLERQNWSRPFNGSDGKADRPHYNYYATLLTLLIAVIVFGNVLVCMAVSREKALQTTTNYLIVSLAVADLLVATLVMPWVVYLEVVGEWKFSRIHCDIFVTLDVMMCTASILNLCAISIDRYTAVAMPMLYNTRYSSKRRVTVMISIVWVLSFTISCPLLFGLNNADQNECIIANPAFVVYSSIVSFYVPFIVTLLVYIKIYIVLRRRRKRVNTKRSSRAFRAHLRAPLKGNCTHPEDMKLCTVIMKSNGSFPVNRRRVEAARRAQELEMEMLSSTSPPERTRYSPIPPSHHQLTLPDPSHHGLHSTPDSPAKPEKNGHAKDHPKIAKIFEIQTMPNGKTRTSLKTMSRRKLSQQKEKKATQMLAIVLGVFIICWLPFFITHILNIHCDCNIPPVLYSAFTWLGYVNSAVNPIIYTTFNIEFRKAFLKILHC
Chain of Beta-2 adrenergic receptor (Homo sapiens) (P07550 whole entry, looked up): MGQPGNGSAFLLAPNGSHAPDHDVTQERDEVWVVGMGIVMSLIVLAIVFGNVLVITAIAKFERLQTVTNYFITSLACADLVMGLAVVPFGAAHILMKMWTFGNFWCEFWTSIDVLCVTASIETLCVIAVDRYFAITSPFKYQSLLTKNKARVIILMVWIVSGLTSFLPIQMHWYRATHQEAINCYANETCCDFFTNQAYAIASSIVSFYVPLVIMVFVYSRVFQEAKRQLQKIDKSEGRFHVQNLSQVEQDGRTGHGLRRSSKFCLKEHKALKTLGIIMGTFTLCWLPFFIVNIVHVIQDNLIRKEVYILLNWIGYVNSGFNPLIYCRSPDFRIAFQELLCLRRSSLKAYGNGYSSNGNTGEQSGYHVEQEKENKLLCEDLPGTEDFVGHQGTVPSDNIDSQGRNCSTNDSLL

N#CCCC#N
inactive: Potency [1] | Potency [2] | Potency [3] | Potency [4] | Potency [5] | Potency [6] | Potency [7] | Potency [8] | Potency [9] | Potency [10] | Potency [11] | Potency [12] | Potency [13] | Potency [14] | Potency [15] | Potency [16] | Potency [17]

CC(Oc1ccc(Cl)cc1Cl)C(=O)O (configuration not stated)
inactive: Potency [1] | Potency [2] | Potency [3] | Potency [18] | Potency [4] | Potency [5] | Potency [8] | Potency [9] | Potency [10] | Potency [11] | Potency [12] | Potency [14] | Potency [15] | Potency [16] | Potency [17]

Clc1nc(Cl)nc(Nc2ccccc2Cl)n1
inactive: Potency [1] | Potency [2] | Potency [3] | Potency [18] | Potency [4] | Potency [5] | Potency [6] | Potency [7] | Potency [8] | Potency [9] | Potency [10] | Potency [11] | Potency [12] | Potency [13] | Potency [14] | Potency [15] | Potency [16] | Potency [17]

CC(C)c1ccc(O)cc1
inactive: Potency [1] | Potency [2] | Potency [3] | Potency [4] | Potency [5] | Potency [6] | Potency [7] | Potency [8] | Potency [9] | Potency [10] | Potency [11] | Potency [12] | Potency [13] | Potency [19] | Potency [14] | Potency [15] | Potency [16] | Potency [17]

CO[C@@H]1[C@H](OC(=O)NC(=O)CCl)CC[C@]2(CO2)[C@H]1[C@@]1(C)O[C@@H]1CC=C(C)C
inactive: activity change [1] 0.0131% [at 11.8 µM, hits give high values] | activation [2] 0.453% [at 15.8 µM] | activation [3] 2.6% [at 11.8 µM] | activation [18] -1.53% [at 13.5 µM] | activation [4] 1.99% [at 13.6 µM] | activity change, negative = cytotoxicity [5] 1.12% [at 13.5 µM] | activation [8] -1.88% [at 13.5 µM] | activity, negative = inhibition [9] -0.303% [at 12.7 µM] | activation [10] -4.56% [at 15.9 µM] | activity, negative = inhibition [11] 56% [at 12.6 µM] | activation [12] -0.344% [at 15.8 µM] | activation [13] -1.17% [at 19 µM] | activity change, negative = inhibition [19] -7.46% [at 18.9 µM] | activity change, negative = inhibition [14] -3.1% [at 19 µM] | activation [15] 4.33% [at 19 µM] | activation [16] 1.8% [at 19 µM] | activity change, negative = inhibition [17] -0.406% [at 18.9 µM]

CCOC(=O)c1ccccc1S(=O)(=O)NC(=O)Nc1nc(Cl)cc(OC)n1
inactive: Potency [2] | Potency [3] | Potency [18] | Potency [4] | Potency [5] | Potency [6] | Potency [7] | Potency [8] | Potency [9] | Potency [10] | Potency [11] | Potency [12] | Potency [13] | Potency [19] | Potency [14] | Potency [16] | Potency [17]

Reference: PubChem BioAssay (Tox21)
